Assay outcomes as filed in PubChem.
NPSR antagonist – qHTS Assay for Antagonists of the Neuropeptide S Receptor: cAMP Signal Transduction. Q6W5P4. CHO-NPSR cells, cAMP TR-FRET, antagonist mode. Potency, µM (titrated, usually from 38.3 µM), without a hit: at the top dose activity change, negative = inhibition, hits mostly inhibitors. 220,000 tested, 1% active. AID 1461, 2008; note: nearly all actives have a fitted effect of over 50% in size
RORgamma inh – qHTS for inhibitors of ROR gamma transcriptional activity. Nuclear receptor ROR-gamma (Mus musculus), P51450. Drosophila S2 Gal4-RORgamma UAS-luciferase reporter, 20 h. Potency, µM (highest dose often 53.6 µM), inactives show top-dose activity change, negative = inhibition, usual class: inhibitors. 310,000 tested, 5.4% active; note: nearly all actives have a fitted effect of over 60% in size
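In this cell-based reporter format, copper sulfate (700 uM final) drives Gal4–ROR gamma fusion expression from a metallothionein promoter in Drosophila Schneider cells; compounds preincubated 1 hr, reporter read after 20 hr at ambient temperature.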
Gal4-VP16 FLuc – VP16 counterscreen qHTS for inhibitors of ROR gamma transcriptional activity; Drosophila S2 Gal4-VP16 UAS-luciferase, luminescence, 20 h; Potency, µM (highest dose often 53.6 µM), without a hit: at the highest dose activity, negative = inhibition, actives largely listed as inhibitors; 310,000 tested, 3.5% active;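 note: Gal4-VP16 expression switched on by copper sulfate through the metallothionein promoter; nearly all actives have a fitted effect of over 50% in size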
B2AR arrestin – qHTS assay of beta-arrestin-biased ligands of beta2-adrenergic receptor; Beta-2 adrenergic receptor (Homo sapiens), P07550; beta-arrestin recruitment to beta2AR, cell-based reporter; Potency, µM (highest dose often 46.1 µM), for inactives: at the top dose activation, actives largely listed as activators; 330,000 tested, 0.02% active; AID 492947, 2010;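 note: 0% = DMSO controls and full agonism = EC100 isoproterenol or metaproterenol; nearly all actives have a fitted effect of over 65% in size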
Target sequence (P07550 whole entry, looked up): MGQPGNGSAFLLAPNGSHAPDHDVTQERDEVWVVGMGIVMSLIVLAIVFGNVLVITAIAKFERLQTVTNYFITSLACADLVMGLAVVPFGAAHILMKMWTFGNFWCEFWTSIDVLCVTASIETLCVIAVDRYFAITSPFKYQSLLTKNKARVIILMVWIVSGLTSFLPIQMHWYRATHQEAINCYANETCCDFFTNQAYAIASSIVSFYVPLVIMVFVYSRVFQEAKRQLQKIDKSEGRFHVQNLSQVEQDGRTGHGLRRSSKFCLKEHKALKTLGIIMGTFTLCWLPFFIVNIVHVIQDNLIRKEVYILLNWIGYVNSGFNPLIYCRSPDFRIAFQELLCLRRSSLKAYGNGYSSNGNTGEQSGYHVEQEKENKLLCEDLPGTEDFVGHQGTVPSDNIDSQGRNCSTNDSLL
The depositor's hits bear a star; ? = inconclusive; . = not tested or not shown; [ ] = remark or other dose. An excerpt weighted towards active compounds, which were near 5.7% of everything screened. Calls come from the whole dose curve; as a rule, active = well fitted curve in the direction sought with a large enough effect; inconclusive = small, poorly fitted or top-dose-only effect, or another doubt; inactive = no such curve, though single readings can be large; an effect the other way counts as inactive or inconclusive. Unless noted, % is set by controls: 0 for no effect and ±100 for the full control effect; potency is the fitted concentration of half-maximal effect.

SMILES	NPSR antagonist	RORgamma inh	Gal4-VP16 FLuc	B2AR arrestin
COC(=O)C1=C(C)N(Cc2ccccc2)C(=S)N[C@H]1CCc1ccccc1	.	4.5µM*	?	-1%
CCOC(=O)c1cccc(NC(=S)NC(=O)c2cccnc2)c1	.	13µM*	?	4%
Clc1cccc(CSc2nnc(-c3cccnc3)n2Cc2ccco2)c1	-16%[46.1 µM]	16µM*	?	0%
Cc1ccc(NC(=S)NCC(C)C)cc1	9%	10µM*	11µM*	0%
O=C(COC(=O)/C=C/c1ccco1)Nc1ncc(Cl)cc1Cl	2%	34%	?	-1%
C[C@@H]1O[C@H](O[C@@H]2C(O)[C@H](O)[C@@H](CO)O[C@H]2Oc2cc(O)c3c(=O)cc(-c4ccc(O)cc4)oc3c2)[C@H](O)[C@H](O)[C@H]1O (stereo not given in full)	.	11%	-10%	.
Cc1cccc(NC(=S)NC2CCCC2)c1	18%	22%	-15%	-1%
O=C(COC(=O)c1ccc(S(=O)(=O)C(F)F)cc1)Nc1cccnc1Cl	.	.	.	0%
COc1ccc(C2CC(c3ccc(Cl)cc3Cl)Nc3nc(N)nn32)cc1 (stereo not given)	?	5.6µM*	4.5µM*	-1%
C#CCOc1c(Br)cc(/C=N\NC(=O)CN2CCOCC2)cc1OCC	-1%[46.1 µM]	12%	35µM*	0%
CN(C)CCNC(=O)Cn1ccc2cc(S(=O)(=O)N3CCCCCC3)ccc21	.	-7%	-1%	0%
CSc1nc2ccc3nc(NC(=O)c4ccc(Cl)s4)sc3c2s1	-14%[46.1 µM]	-8%	-6%	0%
Cc1ccc(C2=NN(CC(=O)O)C(=O)CC2)cc1	.	35%	18%	0%
O=C(CN(Cc1ccccc1)C(=O)CNS(=O)(=O)c1ccc(F)cc1)NCc1ccco1	.	?	9%	0%
COc1cc(OC)c(NC(=O)CSc2nc3ccncc3[nH]2)cc1Cl	.	.	.	0%
CN[C@@H](CCCN=C(N)N)C(=O)N[C@@H](CCCCN)C(=O)N1CCC[C@H]1C(=O)N[C@@H](Cc1c[nH]c2ccccc12)C(=O)N[C@H](C(=O)N[C@H](CC(C)C)C(=O)O)C(C)(C)C	.	-3%	20%	.
COc1cccc(/C=N/NC(=O)c2cc(-c3cccn3C)n[nH]2)c1O	-26%	1µM*	2.8µM*	?
CC(=O)c1c(C)[nH]c(-c2ccccc2)nc1=S	-16%	3.2µM*	?	0%
CCCCn1c(SCC(=O)NC(C)CC)nc2ccc(N3CCOCC3)cc2c1=O (stereo not given)	?	1.3µM*	20µM*	4%
CCCCNC(=S)NNC(=O)c1nn(C)cc1Cl	-3%[46.1 µM]	14µM*	-30%	0%
Cc1cccc(-c2[nH]c(C(C)(C)C)nc2-c2ccc3c(c2)OCO3)n1	.	1.8µM*	7.1µM*	.
Cc1ccc(/C=N/n2c(C3CCCCC3)n[nH]c2=S)cc1	.	2.5µM*	7.1µM*	0%
COc1ccc(C)cc1NS(=O)(=O)c1ccc2c(c1)NC(=O)C(C)S2 (stereo not given)	.	0%	?	-1%
Cc1ccc2nc(NC(=O)c3ccc(OCC4CCCO4)cc3)sc2c1 (stereo not given)	1%	4.5µM*	?	-1%
CCCn1c(=O)c(C(=O)Nc2ccccc2)c(O)c2ccccc21	-17%[46.1 µM]	0%	?	0%
SMILES	NPSR antagonist	RORgamma inh	Gal4-VP16 FLuc	B2AR arrestin
COc1cc(-c2nc(-c3ccc4c(c3)-c3ccccc3S4(=O)=O)c(-c3ccccc3)[nH]2)cc(OC)c1O	?	?	4.5µM*	0%
C[C@H](CO)NC(=O)[C@H]1C[C@@H]1[C@H](NP(=O)(c1ccccc1)c1ccccc1)c1ccccc1	.	2%	11%	.
CCCCc1ccc(NC(=S)NCc2ccc(OC)cc2)cc1	-15%	4µM*	?	0%
CCOc1ccc(NS(=O)(=O)c2ccc(C(=O)N(C)CCc3ccc(OC)c(OC)c3)cc2)cc1	.	?	7.1µM*	-1%
O=C(N=Nc1c(O)n(Cc2ccccc2)c2ccccc12)c1ccc(O)cc1	-45%	?	-26%	-2%
Cc1cc(C)nc(-n2nc(C)cc2NC(=O)CN2CCC(C)CC2)n1	5%[7.67 µM]	?	?	?
O=C(CNc1cccc2ccccc12)N/N=C/c1ccc([N+](=O)[O-])o1	-8%	11µM*	?	0%
CN(C)c1ccc(/C=N/NC(=O)c2ccc3c(c2)OCO3)cc1	.	?	3%	0%
CCCC/C=C/[C@H](c1ccccc1)[C@H](CO)Cc1ccccc1	.	22%	-13%	.
O=C(N/N=C\c1ccccc1O)c1ccccc1O	.	1µM*	35µM*	.
CCC(C)(C)c1ccc(Oc2ccc(N)cc2)cc1	-27%	-13%	7.9µM*	0%
COc1ccc(-c2csc(C3=C(O)CN(CCCN4CCCC4=O)C3=N)n2)cc1OC	2%	20%	-7%	0%
O=C(N/N=C/c1ccc[nH]1)c1cccnc1	2%[46.1 µM]	?	-10%	5%
Cc1cccc(C(=O)O/N=C/c2c(N3CCOCC3)n(C)c3ccccc23)c1	-25%[46.1 µM]	1.6µM*	3.5µM*	1%
CC(C)(C)C(=O)/C=c1\[nH]c(=O)/c(=C\c2ccccc2F)s1	-37%	?	-22%	0%
